# Where “and” joins values, the source holds several entries; their conditions need not be identical. Identical values can stand only once. A number with no mark means an inactive call. Inconclusive results are not listed. Where a call stands in place of a potency, no number is given. Calls of active or inactive are those of the source. Unless noted, the call rests on the fitted dose curve; in most records, active means well fitted curve in the direction sought with a large enough effect; inconclusive means small, poorly fitted or top-dose-only effect, or another doubt; inactive means no such curve, though single readings can be large; an effect the other way counts as inactive or inconclusive.
# Tests used:
# [1] = qHTS assay for measurement of the activity of small molecule inhibitors on Zika virus induced Caspase-3 activity in human iPSC derived neural progenitor cells (hNPCs) (AID 1224857); further: nearly all actives have a fitted effect of over 65% in size
# Summary of the method: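 Cells were plated at 350 per well and grown 16 to 20 hours. Compound pretreatment lasted one hour, after which ZIKV (2 FFU/cell) was added for 6 hours. Percent inhibition was normalized between uninfected and infected controls.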
# [2] = qHTS assay for measurement of the activity of small molecule inhibitors on Zika virus induced Caspase-3 activity in human astrocytoma cells (AID 1224859)
# Summary of the method: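 Percent inhibition of virus-induced caspase-3/7 signal is calculated against uninfected and ZIKV-infected control cells. Cells are SNB-19, infected at 2 FFU/cell for 6 h after 1 h compound exposure.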
# [3] = qHTS assay to identify small molecule inhibitors of chordoma cells - UCH-1 (AID 1259355); further: nearly all actives have a fitted effect of over 55% in size
# Summary of the method: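 A 48hr growth-inhibition format: each drug tested at 15 concentrations together with added auranofin, camptothecin, doxorubicin, rubitecan and topotecan, with cell viability quantified as CellTiter-Glo luminescence.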
# [4] = qHTS assay to identify small molecule inhibitors of chordoma cells - UCH-2 (AID 1259356); further: series mostly up to about 46 µM
# [5] = Identifying Small Molecule Inhibitors of Pancreatic Cancer Stem Cells (A2780, Spheroid) (AID 1259357);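 further: spheroids pre-formed over 14 days in stem cell medium on hydrogel; compound exposure lasted 48 h before the ATP luminescence read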
# Summary of the method: (§1)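 Viability is scored by CellTiter-Glo luminescence 48 h after dosing, expressed as percent activity against vehicle and no-cell references. Spheroid formats rely on cells cultured 14 days in stem cell media beforehand.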
# [6] = Identifying Small Molecule Inhibitors of Pancreatic Cancer Stem Cells (SN12C, Adherent) (AID 1259358);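 further: cell survival measured after 48 h of compound exposure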
# Summary of the method: (§2)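 After a 4 h attachment period, compounds were pinned into wells and cultures held 48 h under standard incubator conditions. Viability was then measured as CellTiter-Glo luminescence following 10 min at room temperature.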
# [7] = Identifying Small Molecule Inhibitors of Pancreatic Cancer Stem Cells (SN12C, Spheroid) (AID 1259360)
# Summary of the method: as §1
# [8] = Identifying Small Molecule Inhibitors of Pancreatic Cancer Stem Cells (A278, Adherent) (AID 1259361);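 further: viability read after 48 h compound exposure; nearly all actives have a fitted effect of over 35% in size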
# Summary of the method: as §2
# [9] = P-glycoprotein substrates identified in KB-8-5-11 adenocarcinoma cell line, qHTS therapeutic library screen (AID 1346987); further: nearly all actives have a fitted effect of over 65% in size; further: potency means the concentration at half of the fitted maximal effect
# Summary of the method: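 In this qHTS, P-gp-rich KB-8-5-11 cells received library compounds across a concentration range. Viability was quantified by luminescence after 72 h at 37 degree C.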
# [10] = NS1 protein of Zika virus - qHTS assay to identify small molecule inhibitors in human HEK 293 cells (AID 1347053); further: series mostly up to about 46 µM; nearly all actives have a fitted effect of over 55% in size
# Summary of the method: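 Compound-treated (1 h pre-infection) HEK 293 cells infected with ZIKV MR766, MOI = 0.5; after 24 h at 37 C, NS1 read by TR-FRET; data normalized to uninfected and infected controls.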
# [11] = Identifying Small Molecule Inhibitors of Pancreatic Cancer Stem Cells (Panc1, Adherent) (AID 1259362); details: Potency: viability; further: potency means the concentration at half of the fitted maximal effect
# Summary of the method: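 Adherent (2D) versus sphere (3D) formats; spheres generated 14 d in SCM beforehand. Compound transferred by pin tool after 4 h, 48 h incubation, CellTiter-Glo endpoint.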
# [12] = Natriuretic polypeptide receptor (hNpr1) antagonism - Pilot counterscreen GloSensor control cell line (AID 1347045; calls by dose curve; further: series mostly up to about 38 µM)
# Summary of the method: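 HEK293 cGMP-sensor cells; 2% GloSensor reagent 2 h RT; LOPAC compounds in 1:5 titrations 30-50 min; 50 uM SNP 20 min; luminescence pre-read and post-read.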
# [13] = molecular target: Atrial natriuretic peptide receptor 1 (Homo sapiens) (UniProt P16066); assay: Natriuretic polypeptide receptor (hNpr1) antagonism - Pilot screen (AID 1347049; calls by dose curve;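 further: HEK293 cells with hNpr1 and GloSensor cGMP luciferase stimulated by 0.1 nM hNppA; agonist-evoked cGMP luminescence read 20 min after hNppA addition; series mostly up to about 58 µM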)
# Summary of the method: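 Cells expressing receptor plus cGMP biosensor are seeded and incubated overnight at 37C, then loaded with GloSensor reagent (2% final) at room temperature for 2 h. Library compounds go on for 30 min. A pre-read precedes agonist (hNppA, 0.1 nM final) and a 20-min readout.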
# [14] = molecular target: T1, Tyrosine-protein phosphatase non-receptor type substrate 1 (Homo sapiens) + Leukocyte surface antigen CD47 (Homo sapiens) (UniProt P78324+Q08722); assay: CD47-SIRPalpha protein protein interaction - LANCE assay qHTS validation (AID 1347057; active means well fitted curve in the direction sought with a large enough effect in the signal ratio, with a control signal flat, not every such curve was filed as active; the % refers to the signal ratio; further: series mostly up to about 38 µM)
# Summary of the method: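 Inhibition of soluble CD47/SIRPalpha ectodomain association by titrated compounds, measured as 665/615 nm time-resolved FRET ratio after sequential 30 min room-temperature incubations.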
# [15] = molecular target: T1, Tyrosine-protein phosphatase non-receptor type substrate 1 (Homo sapiens) + Leukocyte surface antigen CD47 (Homo sapiens); assay: CD47-SIRPalpha protein protein interaction - HTRF assay qHTS validation (AID 1347058; active means well fitted curve in the direction sought with a large enough effect in the signal ratio, not every such curve was filed as active; the % refers to the signal ratio; further: series mostly up to about 38 µM)
# Summary of the method: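 Soluble extracellular domains (6His-CD47, Avi-tag-biotinylated SIRPalpha) in PBS pH 7.4 with 0.05% IGEPAL CA-630. Compounds were preincubated 30 min at RT with CD47 and anti-His-Eu, then SIRPalpha and SAV-XL665 were added. TR-FRET 665/615 ratio.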
# Chain of Atrial natriuretic peptide receptor 1 (Homo sapiens) (P16066 whole entry, looked up): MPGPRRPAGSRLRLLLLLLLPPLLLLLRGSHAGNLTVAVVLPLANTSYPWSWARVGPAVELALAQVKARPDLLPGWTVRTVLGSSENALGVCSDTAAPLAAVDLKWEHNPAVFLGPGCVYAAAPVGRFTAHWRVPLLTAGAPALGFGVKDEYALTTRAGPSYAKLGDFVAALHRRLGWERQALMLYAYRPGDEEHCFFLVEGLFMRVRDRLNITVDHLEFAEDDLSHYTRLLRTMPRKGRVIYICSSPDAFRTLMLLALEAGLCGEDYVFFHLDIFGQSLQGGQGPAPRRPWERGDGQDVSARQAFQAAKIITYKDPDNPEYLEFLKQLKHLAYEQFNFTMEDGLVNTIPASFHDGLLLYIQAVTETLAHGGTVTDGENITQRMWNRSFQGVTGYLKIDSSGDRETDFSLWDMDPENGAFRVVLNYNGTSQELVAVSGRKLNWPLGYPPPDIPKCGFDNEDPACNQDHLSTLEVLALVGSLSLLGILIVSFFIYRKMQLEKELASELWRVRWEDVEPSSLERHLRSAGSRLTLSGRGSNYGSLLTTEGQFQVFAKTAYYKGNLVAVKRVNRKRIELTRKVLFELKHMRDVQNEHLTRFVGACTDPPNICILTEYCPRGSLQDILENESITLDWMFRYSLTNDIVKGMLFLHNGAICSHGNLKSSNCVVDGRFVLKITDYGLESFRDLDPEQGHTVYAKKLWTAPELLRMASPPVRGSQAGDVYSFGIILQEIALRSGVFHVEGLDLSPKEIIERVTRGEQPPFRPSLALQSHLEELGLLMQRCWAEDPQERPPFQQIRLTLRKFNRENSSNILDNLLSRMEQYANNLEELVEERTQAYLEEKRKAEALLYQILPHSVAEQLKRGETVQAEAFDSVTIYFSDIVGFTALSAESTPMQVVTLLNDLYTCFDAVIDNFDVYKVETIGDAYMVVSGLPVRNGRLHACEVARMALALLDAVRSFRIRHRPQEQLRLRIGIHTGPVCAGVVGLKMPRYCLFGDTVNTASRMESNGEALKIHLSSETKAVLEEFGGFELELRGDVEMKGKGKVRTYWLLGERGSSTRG
# T1 sequence (P78324 whole entry, looked up, the tested form may be a part): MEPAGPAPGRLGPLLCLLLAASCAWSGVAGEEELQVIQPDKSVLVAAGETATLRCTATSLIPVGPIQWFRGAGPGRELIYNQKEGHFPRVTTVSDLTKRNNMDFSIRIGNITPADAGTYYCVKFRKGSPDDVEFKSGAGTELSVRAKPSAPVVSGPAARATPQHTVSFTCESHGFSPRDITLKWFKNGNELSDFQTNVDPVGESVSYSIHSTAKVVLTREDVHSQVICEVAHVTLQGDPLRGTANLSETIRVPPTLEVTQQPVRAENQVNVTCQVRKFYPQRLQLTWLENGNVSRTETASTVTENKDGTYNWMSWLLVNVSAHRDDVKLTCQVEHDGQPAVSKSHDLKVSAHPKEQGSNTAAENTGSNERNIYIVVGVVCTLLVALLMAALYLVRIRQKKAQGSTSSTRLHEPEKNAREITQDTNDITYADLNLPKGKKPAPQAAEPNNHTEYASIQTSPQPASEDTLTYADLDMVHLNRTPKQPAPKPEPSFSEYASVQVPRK
# T1 sequence (Q08722 whole entry, looked up, the tested form may be a part): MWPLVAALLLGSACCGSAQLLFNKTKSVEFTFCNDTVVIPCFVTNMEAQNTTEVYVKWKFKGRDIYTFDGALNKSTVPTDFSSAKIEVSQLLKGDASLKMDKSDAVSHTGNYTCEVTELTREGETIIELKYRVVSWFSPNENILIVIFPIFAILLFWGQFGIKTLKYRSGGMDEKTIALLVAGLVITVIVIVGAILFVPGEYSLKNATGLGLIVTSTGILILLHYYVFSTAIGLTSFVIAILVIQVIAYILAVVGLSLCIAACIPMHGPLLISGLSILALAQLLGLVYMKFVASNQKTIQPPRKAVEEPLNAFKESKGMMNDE
smiles,measurement,setting,value
CC(=O)O[C@@]12CO[C@@H]1C[C@H](O)[C@@]1(C)C(=O)[C@H](O)C3=C(C)[C@@H](OC(=O)[C@H](O)[C@@H](NC(=O)OC(C)(C)C)c4ccccc4)C[C@@](O)([C@@H](OC(=O)c4ccccc4)[C@H]21)C3(C)C,outcome,[1],inactive
same,outcome,[2],inactive
same,Potency,[3],inactive
same,outcome,[4],inactive
same,outcome,[5],inactive
same,outcome,[6],inactive
same,outcome,[7],inactive
same,IC50 (viability decrease),[8],inactive
same,Potency,[9],6.51 µM (active) and 4.11 µM (active)
same,Potency,[10],inactive
NC(=O)N/N=C/c1ccc([N+](=O)[O-])o1,outcome,[1],inactive
same,outcome,[2],inactive
same,Potency,[3],inactive
same,outcome,[4],inactive
CCOC(=O)[C@H](CCc1ccccc1)N[C@@H](C)C(=O)N1C(=O)N(C)C[C@H]1C(=O)O,outcome,[1],inactive
same,outcome,[2],inactive
same,Potency,[3],inactive
same,outcome,[4],inactive
same,Potency,[9],inactive
O=C1Nc2ccc(Cl)cc2[C@@](C#CC2CC2)(C(F)(F)F)O1,outcome,[1],inactive
same,outcome,[2],inactive
same,Potency,[3],inactive
same,outcome,[4],inactive
same,IC50 (viability decrease),[8],48.1 µM (active)
same,Potency,[11],48.1 µM (active)
same,Potency,[10],inactive
CC(=O)Oc1c(C)c(C)c2c(c1C)CC[C@@](C)(CCC[C@H](C)CCC[C@H](C)CCCC(C)C)O2,outcome,[1],inactive
same,outcome,[2],inactive
same,Potency,[3],inactive
same,outcome,[4],inactive
same,Potency,[9],inactive
c1ccc2c(CC3=NCCN3)cccc2c1,outcome,[1],inactive
same,outcome,[2],inactive
same,Potency,[3],inactive
same,outcome,[4],inactive
same,Potency,[9],inactive
same,Potency,[10],inactive
Cc1cc(N)c2ccccc2[n+]1CCCCCCCCCC[n+]1c(C)cc(N)c2ccccc21,outcome,[1],inactive
same,outcome,[2],inactive
same,Potency,[3],inactive
same,outcome,[4],inactive
same,Potency,[9],inactive
same,outcome,[12],inactive
same,outcome,[13],inactive
same,outcome,[14],inactive
NC1CCN(c2cccc(Cl)n2)CC1,outcome,[1],inactive
same,outcome,[2],inactive
same,Potency,[3],inactive
same,outcome,[4],inactive
same,Potency,[9],inactive
same,outcome,[12],inactive
same,outcome,[13],inactive
same,Potency,[10],inactive
CC1(C)S[C@@H]2[C@H](NC(=O)Cc3ccccc3)C(=O)N2[C@H]1C(=O)O (tested in a mixture with another compound),outcome,[1],inactive
same,outcome,[2],inactive
same,Potency,[3],inactive
same,outcome,[4],inactive
same,Potency,[9],inactive
same,Potency,[10],inactive
CS(=O)(=O)c1ccc([C@@H](O)[C@@H](CF)NC(=O)C(Cl)Cl)cc1,outcome,[1],inactive
same,outcome,[2],inactive
same,Potency,[3],inactive
same,outcome,[4],inactive
same,Potency,[9],inactive
same,Potency,[10],inactive
[Cl][In]([Cl])[Cl],outcome,[1],inactive
same,outcome,[2],inactive
same,Potency,[3],inactive
same,outcome,[4],inactive
same,Potency,[9],inactive
NC(CSCC(=O)O)C(=O)O (configuration not stated),outcome,[1],inactive
same,outcome,[2],inactive
same,Potency,[3],inactive
same,outcome,[4],inactive
same,Potency,[9],inactive
same,Potency,[10],inactive
OCC(CO)N[C@H]1C[C@](O)(CO)[C@@H](O)[C@H](O)[C@H]1O,outcome,[1],inactive
same,outcome,[2],inactive
same,Potency,[3],inactive
same,outcome,[4],inactive
same,Potency,[9],inactive
same,Potency,[10],inactive
CCCCCCCCCCCCCCCCCCOCC(O)CO (configuration not stated),outcome,[1],inactive
same,outcome,[2],inactive
same,Potency,[3],inactive
same,outcome,[4],inactive
same,Potency,[9],inactive
CCCn1cnc2c1c(=O)n(CCCCC(C)=O)c(=O)n2C,outcome,[1],inactive
same,outcome,[2],inactive
same,Potency,[3],inactive
same,outcome,[4],inactive
same,Potency,[9],inactive
same,outcome,[12],inactive
same,outcome,[13],inactive
same,Potency,[10],inactive
same,outcome,[14],inactive
same,outcome,[15],inactive
CN1CCN(C2Cc3ccccc3Sc3ccc(Cl)cc32)CC1 (configuration not stated),outcome,[1],inactive
same,outcome,[2],inactive
same,Potency,[3],inactive
same,outcome,[4],inactive
same,Potency,[9],inactive
same,outcome,[12],inactive
same,outcome,[14],inactive
O=c1[nH]c(=O)c2[nH]c(=O)[nH]c2[nH]1,"activity change, negative = inhibition",[1],-8.73% [at 9.06 µM]
same,"activity change, negative = inhibition",[2],-0.8% [at 9.06 µM]
same,Potency,[3],inactive
same,outcome,[4],inactive
same,Potency,[9],inactive
COc1ccc2cc1Oc1cc3c(cc1OC)CC[N+](C)(C)[C@H]3Cc1ccc(cc1)Oc1c(OC)c(OC)cc3c1[C@@H](C2)[N+](C)(C)CC3,outcome,[1],inactive
same,outcome,[2],inactive
same,Potency,[3],inactive
same,outcome,[4],inactive
same,Potency,[9],inactive
same,Potency,[10],inactive
O=C(O)COc1nn(Cc2ccccc2)c2ccccc12,outcome,[1],inactive
same,outcome,[2],inactive
same,Potency,[3],inactive
same,outcome,[4],inactive
same,Potency,[9],inactive
same,Potency,[10],inactive
CCCCOC(=O)c1ccc(O)cc1,outcome,[1],inactive
same,outcome,[2],inactive
same,Potency,[3],inactive
same,outcome,[4],inactive
same,Potency,[9],inactive
same,Potency,[10],inactive
Nc1ncnc2c1ncn2[C@@H]1O[C@H](CO)[C@@H](O)[C@H]1O,outcome,[1],inactive
same,outcome,[2],inactive
same,Potency,[3],inactive
same,outcome,[4],inactive
same,Potency,[9],inactive
same,outcome,[12],inactive
same,outcome,[13],inactive
same,Potency,[10],inactive
same,outcome,[14],inactive
same,outcome,[15],inactive
CC(C)(C)C(=O)C(Oc1ccc(Cl)cc1)n1ccnc1 (configuration not stated),outcome,[1],inactive
same,outcome,[2],inactive
same,Potency,[3],inactive
same,outcome,[4],inactive
same,Potency,[9],inactive
same,Potency,[10],inactive
C[C@@H]1CCN(C(=O)[C@H](CCCN=C(N)N)NS(=O)(=O)c2cccc3c2NC[C@H](C)C3)[C@@H](C(=O)O)C1,outcome,[1],inactive
same,outcome,[2],inactive
same,Potency,[3],inactive
same,outcome,[4],inactive
same,Potency,[9],inactive
same,Potency,[10],inactive
C#CCN(C)Cc1ccccc1,outcome,[1],inactive
same,outcome,[2],inactive
same,Potency,[3],inactive
same,outcome,[4],inactive
same,Potency,[9],inactive
same,outcome,[12],inactive
same,outcome,[13],inactive
same,Potency,[10],inactive
same,outcome,[14],inactive
same,outcome,[15],inactive
O=C(O)c1ccccn1,outcome,[1],inactive
same,outcome,[2],inactive
same,Potency,[3],inactive
same,outcome,[4],inactive
same,Potency,[9],inactive
CCOC(CN1CCN(CC(C)C(=O)c2ccccc2)CC1)c1ccccc1 (configuration not stated),outcome,[1],inactive
same,outcome,[2],inactive
same,Potency,[3],inactive
same,outcome,[4],inactive
same,Potency,[9],inactive
CCCCCCCCCCCCCCCC(=O)NCCO,outcome,[1],inactive
same,outcome,[2],inactive
same,Potency,[3],inactive
same,outcome,[4],inactive
same,Potency,[9],inactive
same,outcome,[13],inactive
O=C1O[C@H](CO)[C@@H](O)[C@H](O)[C@H]1O,outcome,[1],inactive
same,outcome,[2],inactive
same,Potency,[3],inactive
same,outcome,[4],inactive
same,Potency,[9],inactive
same,Potency,[10],inactive
CCN(CC)CCCC(C)Nc1c2ccc(Cl)cc2nc2ccc(OC)cc12 (configuration not stated),outcome,[1],inactive
same,outcome,[2],inactive
same,Potency,[3],inactive
same,outcome,[4],inactive
same,Potency,[9],6.32 µM (active)
same,outcome,[13],inactive

# — PubChem BioAssay (NCATS)
